This is part of a sample that, as a whole, favours compounds with a hit. Of some 83,000 tested, about 20% had one in any assay.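 Cells were grown in 96-well plates and exposed to the test compound at a single concentration for 48 hours; results are reported as percent growth, with values below 10 considered active.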 Active and inactive are the calls of the source.

The assay concerns HCT-15 colon. Description: NCI-60 one-dose screen, 48 h (100 = growth as untreated, 0 = no growth, -100 = all killed). The conditions noted are these: 10 µM unless noted. As for the experimental part:
Growth inhibition of the HCT-15 human tumor cell line is measured as a screen for anti-cancer activity. Cells are grown in 96 well plates and exposed to the test compound for 48 hours. Compounds are tested at a single concentration, which is 10^-5 M for most compounds. The reported endpoint is percent growth (GI% or GIPRCNT), where numbers from 0 - 100% represent growth inhibition, and numbers from -100% - 0 represent cell death. For example, a value of 40 represents 60% growth inhibition. A value of 0 means no net growth occurred over the course of the experiment. A value of -40 indicates 40% of cells at the beginning of the experiment died by the end of the experiment. A value of -100 means all cells are dead at the end of the experiment.
NCI-60 Human Tumor Cell Lines Screen was performed using the standard one-dose NCI protocol, which is described in more detail at https://dtp.cancer.gov/discovery_development/nci-60/default.htm.
Compounds with GIPRCNT values below 10 were considered active. Activity score was based on GIPRCNT using the following formula: […]
Score is 0 for GIPRCNT values of 100 or above, 50 for GIPRCNT values of 0, and 100 for GIPRCNT values of -100.
`N#C/C(=C\NC(=S)N=Nc1c(O)[nH]c2ccccc12)c1nc2ccccc2s1`: the growth is 101% (inactive).

For `CC(=O)NCNC(C)=O`, the growth was 101% (inactive). To `N#CC1(O)CCCCC1` belongs 99.6% (inactive). For the molecule `Cc1ccc(S(=O)(=O)CCCl)cc1`, the growth was 90.9% (inactive). With `FC(F)(F)c1cc(NC2=NCCN=C(Nc3cc(C(F)(F)F)cc(C(F)(F)F)c3)SS2)cc(C(F)(F)F)c1`, the growth is 37.8% (inactive). To `N=C(N)c1nn(C2OC(CO)C(O)C2O)c2nc[nH]c(=O)c12` (stereo not given) belongs 0.318% (active); to `Cn1c(=O)c2[nH]c(CCCCC(=O)O)nc2n(C)c1=O`, 107% (inactive).

With `CN(C)c1ccc2nc3ccc(=[N+](C)C)cc-3oc2c1`, the growth is 33.3% (inactive). To `Cc1cc(Cc2ccccc2)c(O)c(Cc2ccccc2)c1` belongs 89.8% (inactive). On to `COc1nc2ccccc2s1`, for which the growth is 98% (inactive).

Turning to `Cc1[nH]n(-c2ccccc2)c(=O)c1C=NC(=S)C(N)=S`, the growth was 99.3% (inactive). Consider `O=C1NC(=O)C(c2ccccc2)O1` (stereo not given), for which the growth is 107% (inactive). Turning to `CCCCCCCCCc1ccc(OC(C)=O)cc1`, the growth is 111% (inactive).

For the molecule `COc1cc(OC)c2cc(C(=O)c3ccc(C#N)cc3)c(=O)oc2c1`, the growth is 105% (inactive). Next, `CCCC(=O)c1cccs1`: 100% (inactive). Take `C/C(=N\O)c1ccccn1`: the growth is 102% (inactive).

Take `CCOC(=O)C(C#N)=C1CCN(C)CC1`: the growth was 99.5% (inactive). Next, `Oc1cccc(CNC2CCCCC2)c1`: 105% (inactive); `Cc1ccc(NC(=S)N2CCOCC2)cc1C`: 86.2% (inactive); `CSc1cnc2ccccc2n1`: 104% (inactive). As for `COC1(OC)C2(Cl)C(Cl)=C(Cl)C1(Cl)C1COCC12` (stereo not given), the growth was 103% (inactive).

Take `C/C(O)=C(/C=N/C(=S)Nc1ccccc1)C(=O)Nc1ccccc1C`: the growth was 96.7% (inactive). To `C#CCSc1nnnn1-c1ccccc1` belongs 54.1% (inactive); to `COc1cc(N)c2ncccc2c1Cl`, 90.5% (inactive). Next, `NC(=S)N/N=C/c1ccc(Cl)cc1`: 103% (inactive); `COc1nc(Nc2cccc(C(F)(F)F)c2)nc(OC)n1`: 103% (inactive). Next, `CCCCc1ccc2nc(NC(=O)OC)[nH]c2c1`: 7.85% (active).

Consider `Cc1cc(=O)n(Nc2ccccc2)c(O)c1C#N`, for which the growth is 112% (inactive).

`NC(CCl)=NCC12CC3CC(CC(C3)C1)C2`: the growth was 9.53% (active). To `CCC(/C=C\C(C)=O)CC` belongs 101% (inactive); to `CN(C(=S)S(=O)(=O)C12CC3CC(CC(C3)C1)C2)c1ccccc1`, 83.7% (inactive); to `Cc1ccc(/C=N/NC(N)=S)s1`, 109% (inactive). Next, `CCOC(=O)c1ccc(NC(=O)Nc2nccs2)cc1`: 4.65% (active); `CC(=O)C1C(=O)C(=O)N(c2ccc(Cl)c(Cl)c2)C1=O` (stereo not given): 93.8% (inactive); `CC(=O)N(C(C)=O)c1ccc(C)cc1`: 96% (inactive).

In the case of `O=S1(=O)c2ccccc2Oc2ccccc21`, the growth was 101% (inactive). Next, `CC1CN(CCO)CC(C)O1` (stereo not given): 102% (inactive); `CCN(C(C)=O)c1ccc([N+](=O)[O-])cc1`: 109% (inactive). On to `C=CCOc1ccc(Cl)cc1Cl`, for which the growth is 104% (inactive). Next, `CCOC(=N)CC(=O)Nc1cccc(C)c1Cl`: 100% (inactive).

Values taken from PubChem BioAssay (NCI).
